From PubChem BioAssay
Vaccinia mCherry: inhibitors of vaccinia virus infection (mCherry reporter signal); Vaccinia virus mCherry reporter infection, fluorescence; Potency, µM (titrated, usually from 36.5 µM), without a hit: at the highest dose activity change, negative = inhibition, actives largely listed as inhibitors; hit rate 0.63% among 310,000; AID 720579; calls by dose curve; tested in A549 cells; note: potency is the fitted concentration of half-maximal effect; % is set by controls: 0 for no effect and ±100 for the full control effect; nearly all actives have a fitted effect of over 35% in size
Shiga inhibitor: Shiga toxin inhibition; hit rate 9.2% among 290,000; inhibition, % at 38.7 µM; AID 2315; Vero cells, Shiga toxin protein synthesis inhibition reporter; in the data active = inhibition mostly above about 28%, no sharp cut-off; inactive = mostly below about 43%; note: 0% is about no effect
Cycloheximide cs: affects cycloheximide protein synthesis inhibition readout, counter-screen | max response, % | hit rate 12% among 300,000 | cell reporter, cycloheximide protein synthesis inhibition counterscreen; in the data active = max response mostly above about 13%, no sharp cut-off; inactive = mostly below about 14%; note: read at 38.3 µM for the half of the compounds with a filed dose; 0% is about no effect
LASV entry inh: blocks Lassa virus binding to or entry into cells. Potency, µM (highest dose often 37.9 µM), without a hit: at the top dose activity change, negative = inhibition, hits mostly inhibitors. hit rate 1.2% among 300,000. Lassa virus pseudotype entry inhibition, cell reporter; calls by dose curve; tested in HEK293 cells; note: potency is the fitted concentration of half-maximal effect; % is set by controls: 0 for no effect and ±100 for the full control effect; nearly all actives have a fitted effect of over 50% in size
Vaccinia Venus: inhibitors of vaccinia virus (Venus reporter); Vaccinia virus Venus reporter expression, fluorescence; Potency, µM (titrated, usually from 36.5 µM), without a hit: top-dose activity change, negative = inhibition, hits mostly inhibitors; hit rate 0.46% among 330,000; AID 720580; calls by dose curve; tested in A549 cells; note: potency is the fitted concentration of half-maximal effect; % is set by controls: 0 for no effect and ±100 for the full control effect; nearly all actives have a fitted effect of over 30% in size
MARV entry inh: inhibitors of Marburg virus binding or cell entry. AID 540276. hit rate 1.8% among 300,000. Potency, µM (doses to about 37.8 µM), without a hit: top-dose activity change, negative = inhibition, usual class: inhibitors. Marburg virus pseudotyped entry inhibition, cell reporter; calls by dose curve; tested in HEK293 cells; note: potency is the fitted concentration of half-maximal effect; % is set by controls: 0 for no effect and ±100 for the full control effect
Active calls of the source: *; i = inactive; ? = inconclusive; . = no result shown; ! = not active in a repeat; [ ] = remark or other dose. Many of the other results were omitted from the sample, so hits are more common in it than they were.

SMILES | Vaccinia mCherry | Shiga inhibitor | Cycloheximide cs | LASV entry inh | Vaccinia Venus | MARV entry inh
COc1ccc(/C=N/NC(=O)c2ccco2)cc1COc1ccc(F)cc1 | . | 21.5 | 8.1 | . | . | .
CN(Cc1c(F)cccc1Cl)C(=O)CNC(=O)c1cccs1 | . | 93.9* | 39.1* | . | . | .
O=C(NNC(=O)c1sccc1-n1cccc1)c1cccs1 | . | -5.6 | -5.9 | . | . | .
Cn1ncc2c(N3CCN(c4cccc(Cl)c4)CC3)ncnc21 | ? | . | . | ? | -27.2% | .
Cc1ccc(C2C(C(=O)c3ccco3)=C(O)C(=O)N2c2nnc(C)s2)cc1 (configuration not stated) | . | 16.9 | 0.5 | 11.5% | . | 12.9%
CCC(=O)c1ccc2c(c1)N(CCCN(C)C)c1ccccc1S2 | ? | . | . | ? | -26.4% | 20.6µM*
COCCCNc1nc2c(-c3cccc(Br)c3)nnn2c2ccccc12 | 5.4% | . | . | 27.4%[46.1 µM] | -3.2% | 4.6%[46.1 µM]
Cc1ccc2nc(-c3ccc(NC(=O)COC(=O)c4ccc(=O)[nH]c4)cc3)sc2c1 | -25.5% | 61.3* | 65.2* | ? | -8.0% | ?
O=c1cc(-c2cccc(Cl)c2)oc2cccc(O)c12 | -2.8% | 97.2 | 26.7*! | . | -24.7% | .
CCCCCCC(NC(=O)c1ccc(C)cc1)C(=O)O (configuration not stated) | i | . | . | . | -13.0% | .
O=C(c1ccc(Cl)c([N+](=O)[O-])c1)N(Cc1ccc(F)cc1)C1CCS(=O)(=O)C1 (configuration not stated) | -12.5% | -14.8 | -1.9 | 3.6% | -9.3% | -14.6%
COc1cccc(-c2cc(C(=O)N3CCN(C(=O)c4ccco4)CC3)on2)c1 | -0.6% | 2.6 | -3.1 | 28.4%[46.1 µM] | -18.9% | -13.7%[46.1 µM]
CC(=O)c1ccc(Oc2ccc(C(=O)c3ccc(C)c(C)c3)cc2[N+](=O)[O-])cc1 | i | -3.6 | 2.1 | 1.46µM* | 3.7% | ?
CCc1ccccc1NC(=O)CN1C(=O)c2ccccc2S1(=O)=O | i | -4.0 | -1.4 | 0.7% | -12.6% | 1.1%[46.1 µM]
O=C(Nc1ncc(Cc2ccccc2Cl)s1)C1CCCO1 (configuration not stated) | -7.5% | 48.8* | 54.4* | ? | 0.7% | ?
CCOc1ccc(Cl)cc1-c1cc(C(=O)NCc2cc(C(F)(F)F)cc(C(F)(F)F)c2)[nH]n1 | -4.5% | . | . | . | -7.8% | .
CCCc1cc(C(=O)NCc2ccccc2)no1 | 3.5% | 58.8* | 26.6* | . | -3.3% | .
COc1ccc(NC(=O)CSc2nc3nc(C)c(Cc4ccc(C)cc4)c(C)n3n2)cc1OC | i | . | . | 5.1%[46.1 µM] | -17.6% | .
CCOc1cc(/C=C2\C(=N)N3N=CSC3=NC2=O)ccc1OS(=O)(=O)c1ccccc1 | -8.3% | 11.3 | 5.4 | ? | ? | 12.5%
CCCCCCn1c(C(C)NC(=O)c2ccco2)nc2ccccc21 (configuration not stated) | . | 4.9 | 11.5* | -23.9% | -26.2% | ?
O=C(NNc1nc2ccccc2s1)Nc1ccccc1 | -1.8% | 28.8* | 37.0* | ? | -3.8% | ?
O=C([C@H](c1ccccc1)N1CCOCC1)N1CCOCC1 | . | . | . | . | . | 28.6%[46.1 µM]
O=C(CN1CCCCCC1)Nc1ccc(Br)cn1 | . | 25.7 | 14.9* | . | . | .
O=C(CSc1ncccn1)Nc1cc(Cl)ccc1[N+](=O)[O-] | -5.5% | 19.3 | 22.6* | -4.1% | 10.0% | -1.0%[14.2 µM]
COc1ccc(C(OC(=O)c2ccco2)C(=O)NC(C)(C)C)cc1 (configuration not stated) | -1.5% | -3.5 | -2.2 | 8.7% | -5.4% | -20.2%[46.1 µM]
